Source: ChEMBL document CHEMBL2218924, “A broad activity screen in support of a chemogenomic map for kinase signalling research and drug discovery” (Biochem J, 2013)

What was measured:
[1] = biological target: T1, Mitogen-activated protein kinase kinase kinase 5 (Homo sapiens) (UniProt Q99683); settings: at 10 µM
T1 sequence (whole entry): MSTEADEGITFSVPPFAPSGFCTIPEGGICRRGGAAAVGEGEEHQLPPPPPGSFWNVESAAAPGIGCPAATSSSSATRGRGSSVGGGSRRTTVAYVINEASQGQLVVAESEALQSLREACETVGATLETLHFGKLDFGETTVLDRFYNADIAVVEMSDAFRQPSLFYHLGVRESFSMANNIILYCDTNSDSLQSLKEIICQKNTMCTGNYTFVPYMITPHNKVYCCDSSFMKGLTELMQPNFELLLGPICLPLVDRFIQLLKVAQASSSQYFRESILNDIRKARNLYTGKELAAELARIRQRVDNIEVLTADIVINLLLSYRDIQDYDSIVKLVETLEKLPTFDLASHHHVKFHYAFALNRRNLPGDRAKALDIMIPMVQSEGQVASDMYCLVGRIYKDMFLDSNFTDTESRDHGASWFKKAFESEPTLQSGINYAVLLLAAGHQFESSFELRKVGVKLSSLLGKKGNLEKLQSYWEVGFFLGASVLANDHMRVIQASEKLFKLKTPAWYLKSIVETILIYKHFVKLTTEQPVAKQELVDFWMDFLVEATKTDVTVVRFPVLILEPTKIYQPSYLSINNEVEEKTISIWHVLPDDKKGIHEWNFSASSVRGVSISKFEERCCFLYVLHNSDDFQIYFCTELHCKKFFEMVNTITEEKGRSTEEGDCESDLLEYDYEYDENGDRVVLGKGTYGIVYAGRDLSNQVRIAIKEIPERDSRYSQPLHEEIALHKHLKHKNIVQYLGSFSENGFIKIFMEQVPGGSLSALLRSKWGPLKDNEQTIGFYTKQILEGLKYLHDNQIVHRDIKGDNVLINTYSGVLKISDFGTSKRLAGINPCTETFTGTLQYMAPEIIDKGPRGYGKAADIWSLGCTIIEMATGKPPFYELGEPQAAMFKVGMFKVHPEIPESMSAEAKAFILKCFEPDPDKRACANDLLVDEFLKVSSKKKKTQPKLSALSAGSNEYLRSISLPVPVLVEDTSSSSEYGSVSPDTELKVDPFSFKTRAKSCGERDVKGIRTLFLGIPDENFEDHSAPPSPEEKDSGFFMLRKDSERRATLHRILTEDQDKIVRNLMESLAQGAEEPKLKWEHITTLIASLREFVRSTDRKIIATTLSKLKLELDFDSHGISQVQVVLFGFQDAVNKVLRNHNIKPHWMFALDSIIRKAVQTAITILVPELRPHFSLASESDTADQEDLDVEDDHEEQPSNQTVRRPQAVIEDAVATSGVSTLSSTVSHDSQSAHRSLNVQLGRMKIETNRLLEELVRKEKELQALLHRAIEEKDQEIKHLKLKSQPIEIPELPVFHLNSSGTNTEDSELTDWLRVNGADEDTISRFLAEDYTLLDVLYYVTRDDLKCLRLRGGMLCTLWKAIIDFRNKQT

[2] = biological target: Tyrosine-protein kinase ABL1 (Homo sapiens) (UniProt P00519); settings: at 1 µM
Tyrosine-protein kinase ABL1 (Homo sapiens), sequence (P00519 whole entry): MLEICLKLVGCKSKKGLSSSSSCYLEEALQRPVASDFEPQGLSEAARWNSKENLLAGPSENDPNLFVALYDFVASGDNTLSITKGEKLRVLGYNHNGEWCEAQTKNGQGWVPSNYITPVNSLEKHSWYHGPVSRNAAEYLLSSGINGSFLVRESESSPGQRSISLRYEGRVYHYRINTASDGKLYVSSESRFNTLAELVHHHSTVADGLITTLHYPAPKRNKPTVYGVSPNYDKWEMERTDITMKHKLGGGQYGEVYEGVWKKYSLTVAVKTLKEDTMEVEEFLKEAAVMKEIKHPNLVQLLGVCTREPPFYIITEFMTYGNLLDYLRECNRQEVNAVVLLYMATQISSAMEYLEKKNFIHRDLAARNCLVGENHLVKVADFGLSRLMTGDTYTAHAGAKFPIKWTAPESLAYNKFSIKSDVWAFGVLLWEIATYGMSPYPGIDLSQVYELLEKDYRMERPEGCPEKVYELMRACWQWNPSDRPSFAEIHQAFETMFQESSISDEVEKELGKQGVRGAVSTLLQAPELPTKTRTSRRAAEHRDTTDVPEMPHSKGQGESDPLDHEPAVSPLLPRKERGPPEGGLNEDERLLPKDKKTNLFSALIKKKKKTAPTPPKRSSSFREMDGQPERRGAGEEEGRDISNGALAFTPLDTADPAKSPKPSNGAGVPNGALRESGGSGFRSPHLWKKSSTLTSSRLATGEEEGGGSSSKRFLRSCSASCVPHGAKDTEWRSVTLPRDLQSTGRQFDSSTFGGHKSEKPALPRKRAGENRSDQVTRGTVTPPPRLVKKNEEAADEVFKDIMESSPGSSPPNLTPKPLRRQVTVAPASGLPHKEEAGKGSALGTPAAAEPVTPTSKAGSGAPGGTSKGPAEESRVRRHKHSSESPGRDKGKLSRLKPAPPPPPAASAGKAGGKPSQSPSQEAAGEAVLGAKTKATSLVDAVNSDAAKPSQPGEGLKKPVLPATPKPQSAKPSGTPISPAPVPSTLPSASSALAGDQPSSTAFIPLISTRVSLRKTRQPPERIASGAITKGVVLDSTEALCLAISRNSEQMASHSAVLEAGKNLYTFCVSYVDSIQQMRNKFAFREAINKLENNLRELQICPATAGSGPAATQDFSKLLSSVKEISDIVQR

[3] = biological target: Tyrosine-protein kinase ABL1 (Homo sapiens) (UniProt P00519); settings: at 10 µM
[4] = biological target: Tyrosine-protein kinase ABL2 (Homo sapiens) (UniProt P42684); settings: at 1 µM
Tyrosine-protein kinase ABL2 (Homo sapiens), sequence (P42684 whole entry): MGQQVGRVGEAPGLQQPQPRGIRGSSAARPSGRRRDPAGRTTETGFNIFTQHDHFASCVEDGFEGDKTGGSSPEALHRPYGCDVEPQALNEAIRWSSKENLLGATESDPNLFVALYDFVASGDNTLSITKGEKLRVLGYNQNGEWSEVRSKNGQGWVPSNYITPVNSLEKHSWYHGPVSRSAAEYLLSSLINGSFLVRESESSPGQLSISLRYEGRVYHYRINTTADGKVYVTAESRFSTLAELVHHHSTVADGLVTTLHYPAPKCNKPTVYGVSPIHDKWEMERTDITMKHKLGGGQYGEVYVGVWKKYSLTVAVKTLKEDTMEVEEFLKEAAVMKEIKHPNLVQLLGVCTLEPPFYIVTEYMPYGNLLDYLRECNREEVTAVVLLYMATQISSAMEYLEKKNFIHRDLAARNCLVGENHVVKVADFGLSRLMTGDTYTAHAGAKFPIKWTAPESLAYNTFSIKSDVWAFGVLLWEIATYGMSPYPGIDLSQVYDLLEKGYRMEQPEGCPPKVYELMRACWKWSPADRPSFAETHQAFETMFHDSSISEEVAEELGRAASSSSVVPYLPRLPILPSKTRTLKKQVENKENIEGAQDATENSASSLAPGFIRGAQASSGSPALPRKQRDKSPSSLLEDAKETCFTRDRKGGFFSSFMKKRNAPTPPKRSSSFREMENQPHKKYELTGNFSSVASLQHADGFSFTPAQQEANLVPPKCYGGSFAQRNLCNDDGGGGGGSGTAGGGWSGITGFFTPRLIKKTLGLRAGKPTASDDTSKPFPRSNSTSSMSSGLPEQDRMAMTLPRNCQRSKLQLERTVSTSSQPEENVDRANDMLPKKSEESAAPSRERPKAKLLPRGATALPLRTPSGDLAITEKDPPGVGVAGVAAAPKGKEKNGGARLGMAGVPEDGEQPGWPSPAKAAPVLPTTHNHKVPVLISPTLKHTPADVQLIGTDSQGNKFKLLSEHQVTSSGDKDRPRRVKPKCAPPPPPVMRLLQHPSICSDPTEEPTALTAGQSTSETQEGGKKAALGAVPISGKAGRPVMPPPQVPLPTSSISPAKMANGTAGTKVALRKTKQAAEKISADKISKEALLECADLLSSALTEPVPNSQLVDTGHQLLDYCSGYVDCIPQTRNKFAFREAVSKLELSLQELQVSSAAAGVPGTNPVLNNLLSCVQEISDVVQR

[5] = biological target: Tyrosine-protein kinase ABL2 (Homo sapiens) (UniProt P42684); settings: at 10 µM
[6] = biological target: T2, Aurora kinase A (Homo sapiens) (UniProt O14965); settings: at 10 µM
T2 sequence (whole entry): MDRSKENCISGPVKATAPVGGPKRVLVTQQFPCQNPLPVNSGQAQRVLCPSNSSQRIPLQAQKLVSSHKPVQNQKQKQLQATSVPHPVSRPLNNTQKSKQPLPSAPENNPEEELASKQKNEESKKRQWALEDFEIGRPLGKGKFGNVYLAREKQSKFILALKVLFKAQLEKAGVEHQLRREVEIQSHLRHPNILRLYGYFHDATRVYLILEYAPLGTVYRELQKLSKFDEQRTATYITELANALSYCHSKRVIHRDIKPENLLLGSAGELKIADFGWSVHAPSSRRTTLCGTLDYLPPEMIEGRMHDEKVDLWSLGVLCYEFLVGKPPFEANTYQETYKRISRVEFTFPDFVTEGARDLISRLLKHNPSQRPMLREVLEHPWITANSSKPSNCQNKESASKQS

[7] = biological target: Aurora kinase B (Homo sapiens) (UniProt Q96GD4); settings: at 1 µM
Aurora kinase B (Homo sapiens), sequence (Q96GD4 whole entry): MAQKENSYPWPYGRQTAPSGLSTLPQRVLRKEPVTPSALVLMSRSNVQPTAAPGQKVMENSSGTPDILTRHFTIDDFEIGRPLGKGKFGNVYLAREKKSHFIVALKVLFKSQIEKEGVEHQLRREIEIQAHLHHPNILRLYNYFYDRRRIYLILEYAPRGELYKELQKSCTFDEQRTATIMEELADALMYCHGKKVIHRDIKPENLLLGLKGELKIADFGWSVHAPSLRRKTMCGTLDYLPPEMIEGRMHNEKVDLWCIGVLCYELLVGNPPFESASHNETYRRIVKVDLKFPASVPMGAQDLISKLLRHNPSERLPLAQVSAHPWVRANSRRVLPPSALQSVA

[8] = biological target: Aurora kinase B (Homo sapiens) (UniProt Q96GD4); settings: at 10 µM
[9] = biological target: T3, Aurora kinase C (Homo sapiens) (UniProt Q9UQB9); settings: at 1 µM
T3 sequence (whole entry): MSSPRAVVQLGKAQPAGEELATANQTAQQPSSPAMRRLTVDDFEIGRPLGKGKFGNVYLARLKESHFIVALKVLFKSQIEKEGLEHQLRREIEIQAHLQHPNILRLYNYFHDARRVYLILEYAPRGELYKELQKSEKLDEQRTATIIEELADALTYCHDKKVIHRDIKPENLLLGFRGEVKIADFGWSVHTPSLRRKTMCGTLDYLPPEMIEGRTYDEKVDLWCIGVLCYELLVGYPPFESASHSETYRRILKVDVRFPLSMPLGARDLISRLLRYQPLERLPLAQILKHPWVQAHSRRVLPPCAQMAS

[10] = biological target: T3, Aurora kinase C (Homo sapiens); settings: at 10 µM
[11] = biological target: Tyrosine-protein kinase receptor UFO (Homo sapiens) (UniProt P30530); settings: at 1 µM
[12] = biological target: Tyrosine-protein kinase receptor UFO (Homo sapiens) (UniProt P30530); settings: at 10 µM
[13] = biological target: Protein-tyrosine kinase 6 (Homo sapiens) (UniProt Q13882); settings: at 1 µM
Protein-tyrosine kinase 6 (Homo sapiens), sequence (Q13882 whole entry, looked up): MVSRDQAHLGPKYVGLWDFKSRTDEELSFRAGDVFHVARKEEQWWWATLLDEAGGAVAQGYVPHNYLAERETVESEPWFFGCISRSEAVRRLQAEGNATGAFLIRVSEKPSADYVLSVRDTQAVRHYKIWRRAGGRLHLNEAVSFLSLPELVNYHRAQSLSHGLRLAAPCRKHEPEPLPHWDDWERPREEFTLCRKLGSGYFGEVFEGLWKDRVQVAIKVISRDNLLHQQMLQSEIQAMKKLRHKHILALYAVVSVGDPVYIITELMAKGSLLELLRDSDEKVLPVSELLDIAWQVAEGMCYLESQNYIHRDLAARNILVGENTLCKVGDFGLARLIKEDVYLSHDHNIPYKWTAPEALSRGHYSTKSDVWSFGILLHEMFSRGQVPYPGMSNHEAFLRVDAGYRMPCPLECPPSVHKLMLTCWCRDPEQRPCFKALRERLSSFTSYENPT

[14] = biological target: Protein-tyrosine kinase 6 (Homo sapiens) (UniProt Q13882); settings: at 10 µM
[15] = biological target: Tyrosine-protein kinase Blk (Homo sapiens) (UniProt P51451); settings: at 1 µM
Tyrosine-protein kinase Blk (Homo sapiens), sequence (P51451 2-505 limits assumed): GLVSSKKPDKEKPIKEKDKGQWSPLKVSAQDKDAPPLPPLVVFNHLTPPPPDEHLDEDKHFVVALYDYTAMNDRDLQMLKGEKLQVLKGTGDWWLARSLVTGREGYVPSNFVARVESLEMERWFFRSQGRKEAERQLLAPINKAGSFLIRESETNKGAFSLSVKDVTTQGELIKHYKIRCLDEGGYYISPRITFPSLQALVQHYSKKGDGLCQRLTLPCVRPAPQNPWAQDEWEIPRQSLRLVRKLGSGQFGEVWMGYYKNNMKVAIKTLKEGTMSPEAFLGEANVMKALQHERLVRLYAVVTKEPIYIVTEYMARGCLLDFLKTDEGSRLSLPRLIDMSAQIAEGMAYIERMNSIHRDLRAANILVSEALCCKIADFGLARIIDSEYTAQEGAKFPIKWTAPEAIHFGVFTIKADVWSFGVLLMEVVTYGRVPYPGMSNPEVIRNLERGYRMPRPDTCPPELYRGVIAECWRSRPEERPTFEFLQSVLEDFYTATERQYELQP

[16] = biological target: Tyrosine-protein kinase Blk (Homo sapiens) (UniProt P51451); settings: at 10 µM
[17] = biological target: T4, Protein kinase C zeta type (Homo sapiens) (UniProt Q05513); settings: at 1 µM
T4 sequence (whole entry): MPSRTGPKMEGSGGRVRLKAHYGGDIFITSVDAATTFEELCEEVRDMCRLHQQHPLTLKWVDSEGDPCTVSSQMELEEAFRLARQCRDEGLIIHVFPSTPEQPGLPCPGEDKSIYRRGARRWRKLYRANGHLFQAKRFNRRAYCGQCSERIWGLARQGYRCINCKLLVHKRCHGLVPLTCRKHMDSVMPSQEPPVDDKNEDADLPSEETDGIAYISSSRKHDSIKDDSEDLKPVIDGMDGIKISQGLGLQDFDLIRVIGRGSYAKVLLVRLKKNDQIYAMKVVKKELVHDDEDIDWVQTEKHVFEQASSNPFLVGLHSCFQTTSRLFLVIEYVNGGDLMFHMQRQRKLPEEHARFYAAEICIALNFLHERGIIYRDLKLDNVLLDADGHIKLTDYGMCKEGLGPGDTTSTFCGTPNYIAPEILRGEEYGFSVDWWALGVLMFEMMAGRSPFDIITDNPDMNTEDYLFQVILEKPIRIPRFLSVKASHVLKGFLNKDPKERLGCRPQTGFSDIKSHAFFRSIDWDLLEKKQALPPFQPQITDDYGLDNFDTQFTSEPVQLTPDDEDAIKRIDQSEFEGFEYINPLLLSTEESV

[18] = biological target: T2, Aurora kinase A (Homo sapiens); settings: at 1 µM
[19] = biological target: Tyrosine-protein kinase BTK (Homo sapiens) (UniProt Q06187); settings: at 1 µM
Tyrosine-protein kinase BTK (Homo sapiens), sequence (Q06187 whole entry): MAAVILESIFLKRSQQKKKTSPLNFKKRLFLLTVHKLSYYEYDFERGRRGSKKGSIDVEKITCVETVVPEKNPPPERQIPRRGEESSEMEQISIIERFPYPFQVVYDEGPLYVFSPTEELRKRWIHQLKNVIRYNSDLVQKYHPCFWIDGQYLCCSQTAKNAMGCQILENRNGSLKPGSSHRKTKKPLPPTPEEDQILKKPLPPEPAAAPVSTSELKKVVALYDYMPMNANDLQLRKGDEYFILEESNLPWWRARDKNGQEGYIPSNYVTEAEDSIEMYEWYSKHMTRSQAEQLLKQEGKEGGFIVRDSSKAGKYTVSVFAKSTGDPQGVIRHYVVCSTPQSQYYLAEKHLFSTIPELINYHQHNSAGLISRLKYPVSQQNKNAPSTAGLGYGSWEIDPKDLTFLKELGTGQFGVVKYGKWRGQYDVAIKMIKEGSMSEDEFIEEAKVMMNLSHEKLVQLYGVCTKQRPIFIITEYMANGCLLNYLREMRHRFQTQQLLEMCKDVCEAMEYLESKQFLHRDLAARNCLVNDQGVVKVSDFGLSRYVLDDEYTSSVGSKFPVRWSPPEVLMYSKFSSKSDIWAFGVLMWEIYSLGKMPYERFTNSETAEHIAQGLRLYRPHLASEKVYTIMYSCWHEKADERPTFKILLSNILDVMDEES

[20] = biological target: Tyrosine-protein kinase BTK (Homo sapiens) (UniProt Q06187); settings: at 10 µM

SMILES	residual activity [1]	residual activity [2]	residual activity [3]	residual activity [4]	residual activity [5]	residual activity [6]	residual activity [7]	residual activity [8]	residual activity [9]	residual activity [10]	residual activity [11]	residual activity [12]	residual activity [13]	residual activity [14]	residual activity [15]	residual activity [16]	residual activity [17]	residual activity [18]	residual activity [19]	residual activity [20]
COc1cc2ncnc(Nc3cccc(Cl)c3)c2cc1OC	106%	41%	14%	48%	10%	49%	64%	8%	100%	45%	102%	51%	33%	3%	43%	5%	–	–	–	–
CC(C)(C)n1nc(Cc2cccc3ccccc23)c2c(N)ncnc21	–	87%	28%	68%	18%	104%	130%	87%	94%	71%	80%	72%	5%	-1%	77%	13%	103% (inactive)	93%	24%	3%
Cn1c2ccccc2c2c3c(c4c5ccccc5n(CCC#N)c4c21)CNC3=O	16%	–	–	–	–	19%	0%	1%	47%	35%	53%	32%	–	–	–	–	102% (inactive)	4%	10%	9%
O=C(O)/C=C/c1cc(Br)c(Br)c(Br)c1Br	91%	86%	40%	75%	53%	38%	60%	16%	98%	78%	91%	51%	99%	101%	99%	81%	–	83%	102%	91%
Nc1ncnc2c1c(-c1ccc(Oc3ccccc3)cc1)cn2C1CCCC1	85%	–	6%	80%	21%	7%	43%	6%	87%	54%	58%	21%	0%	-1%	0%	0%	99% (inactive)	35%	1%	1%
O=C(NC(NC(=S)Nc1ccc(F)c([N+](=O)[O-])c1)C(Cl)(Cl)Cl)C(c1ccccc1)c1ccccc1 (stereo not given)	–	–	77%	–	93%	69%	–	69%	94%	91%	–	91%	–	–	–	–	102% (inactive)	83%	87%	89%
CCCCc1c(-c2ccc(O)cc2)[nH]c2nccnc12	83%	81%	44%	75%	60%	20%	2%	0%	50%	49%	92%	75%	31%	29%	73%	50%	–	6%	33%	10%
